# Measured values from article PMC7862700, “An all-to-all approach to the identification of sequence-specific readers for epigenetic DNA modifications on cytosine”.
# How the values were obtained:
# Test in all cases: DAPPL (digital affinity profiling via proximity ligation, sequencing); 10 mM Tris-HCl pH 7.5, 50 mM NaCl, 1 mM DTT, 4% glycerol, room temperature, 30 min; GST-TFs on glutathione beads, 16-mer random dsDNA library, 0.1% formaldehyde crosslink after washing; high values mean tight binding
# Conditions in all cases: protein: recombinant; tags: N-terminal GST; dsDNA, one strand shown
# [1] = molecular target: T1, FLI1 (Homo sapiens, UniProt Q01543 1-452)
# T1 sequence: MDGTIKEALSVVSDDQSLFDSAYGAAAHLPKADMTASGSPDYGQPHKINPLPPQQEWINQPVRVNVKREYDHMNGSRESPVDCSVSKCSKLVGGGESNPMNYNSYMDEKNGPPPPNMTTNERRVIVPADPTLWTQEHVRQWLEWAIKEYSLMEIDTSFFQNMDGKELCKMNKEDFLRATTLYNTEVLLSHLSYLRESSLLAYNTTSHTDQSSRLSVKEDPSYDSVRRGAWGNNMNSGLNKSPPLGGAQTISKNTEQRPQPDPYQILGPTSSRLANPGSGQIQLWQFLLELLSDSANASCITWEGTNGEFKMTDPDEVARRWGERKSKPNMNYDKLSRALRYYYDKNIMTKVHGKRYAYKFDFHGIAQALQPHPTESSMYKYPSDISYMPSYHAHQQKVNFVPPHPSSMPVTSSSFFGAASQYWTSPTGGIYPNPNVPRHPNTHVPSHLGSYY
# Summary of the method: (§1)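 After expression in yeast as GST fusions, human transcription factors were bound to glutathione beads, DNA-barcoded and mixed with a tag-only sample. The pools were incubated with 200 nmole of a 16-mer random double-stranded DNA library in Tris/NaCl/DTT/glycerol buffer (30 min, room temperature), washed and crosslinked with 0.1% formaldehyde. Proximity ligation with BsaI/T4 ligase ran for 1 h at 37 °C, before PCR amplification and sequencing on an Illumina NextSeq500. Binding signal is a hexamer's read frequency for a factor divided by its frequency for the tag-only sample.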
# [2] = molecular target: T2, ELK1 (Homo sapiens, UniProt P19419 1-428)
# T2 sequence: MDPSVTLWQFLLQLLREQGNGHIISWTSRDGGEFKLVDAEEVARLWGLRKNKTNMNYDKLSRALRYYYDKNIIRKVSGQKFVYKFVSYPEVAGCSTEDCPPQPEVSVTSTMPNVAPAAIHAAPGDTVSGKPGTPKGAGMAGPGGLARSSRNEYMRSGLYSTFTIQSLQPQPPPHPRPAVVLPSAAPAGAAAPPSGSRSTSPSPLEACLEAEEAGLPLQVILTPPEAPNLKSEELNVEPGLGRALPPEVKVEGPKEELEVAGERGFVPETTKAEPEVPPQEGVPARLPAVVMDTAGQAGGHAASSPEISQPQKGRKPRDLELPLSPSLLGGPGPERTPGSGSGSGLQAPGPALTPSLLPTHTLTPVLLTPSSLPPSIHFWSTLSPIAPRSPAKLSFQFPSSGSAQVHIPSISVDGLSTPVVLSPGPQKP
# Summary of the method: as §1
# [3] = molecular target: T3, GABPA (Homo sapiens, UniProt Q06546 1-454)
# T3 sequence: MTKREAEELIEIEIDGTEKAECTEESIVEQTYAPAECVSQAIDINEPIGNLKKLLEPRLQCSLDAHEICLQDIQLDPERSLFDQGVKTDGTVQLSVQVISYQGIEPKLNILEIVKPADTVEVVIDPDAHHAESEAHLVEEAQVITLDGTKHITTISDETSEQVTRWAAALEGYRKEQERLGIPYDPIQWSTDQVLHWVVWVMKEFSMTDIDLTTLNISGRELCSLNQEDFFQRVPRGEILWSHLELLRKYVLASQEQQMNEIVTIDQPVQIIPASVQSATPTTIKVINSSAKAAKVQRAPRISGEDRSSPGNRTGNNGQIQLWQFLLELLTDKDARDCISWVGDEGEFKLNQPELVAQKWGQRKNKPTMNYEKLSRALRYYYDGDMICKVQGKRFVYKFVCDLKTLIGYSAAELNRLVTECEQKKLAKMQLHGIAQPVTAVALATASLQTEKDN
# Summary of the method: as §1
# [4] = molecular target: T4, ERG (Homo sapiens, UniProt P11308 1-479)
# T4 sequence: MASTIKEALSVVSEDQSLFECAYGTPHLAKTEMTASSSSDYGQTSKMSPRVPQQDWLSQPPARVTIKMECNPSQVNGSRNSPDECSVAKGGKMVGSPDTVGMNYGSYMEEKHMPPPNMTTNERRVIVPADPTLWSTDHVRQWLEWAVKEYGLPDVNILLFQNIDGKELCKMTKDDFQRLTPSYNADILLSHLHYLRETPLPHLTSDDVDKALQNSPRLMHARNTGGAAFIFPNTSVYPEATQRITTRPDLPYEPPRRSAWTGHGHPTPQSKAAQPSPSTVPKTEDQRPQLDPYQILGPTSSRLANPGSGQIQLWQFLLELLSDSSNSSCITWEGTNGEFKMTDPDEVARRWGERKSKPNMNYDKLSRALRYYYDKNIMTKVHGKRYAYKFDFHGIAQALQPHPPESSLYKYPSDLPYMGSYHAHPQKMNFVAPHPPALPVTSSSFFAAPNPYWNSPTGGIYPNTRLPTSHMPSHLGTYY
# Summary of the method: as §1
# [5] = molecular target: ELF1 (Homo sapiens, UniProt P32519 1-619)
# Summary of the method: as §1
# [6] = molecular target: T5, EHF (Homo sapiens, UniProt Q9NZC4 1-300)
# T5 sequence: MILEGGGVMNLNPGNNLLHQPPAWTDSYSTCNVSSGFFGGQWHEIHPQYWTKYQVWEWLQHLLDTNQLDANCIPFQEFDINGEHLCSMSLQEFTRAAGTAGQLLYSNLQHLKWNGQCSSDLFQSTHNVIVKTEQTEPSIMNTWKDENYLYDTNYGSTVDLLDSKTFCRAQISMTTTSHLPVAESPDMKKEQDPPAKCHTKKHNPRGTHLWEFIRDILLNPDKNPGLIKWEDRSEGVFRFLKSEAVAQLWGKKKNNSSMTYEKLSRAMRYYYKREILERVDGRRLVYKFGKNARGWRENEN
# Summary of the method: as §1
# [7] = molecular target: SPIB (Homo sapiens, UniProt Q01892 1-262)
# Summary of the method: as §1
# [8] = molecular target: T6, ELK3 (Homo sapiens, UniProt P41970 1-407)
# T6 sequence: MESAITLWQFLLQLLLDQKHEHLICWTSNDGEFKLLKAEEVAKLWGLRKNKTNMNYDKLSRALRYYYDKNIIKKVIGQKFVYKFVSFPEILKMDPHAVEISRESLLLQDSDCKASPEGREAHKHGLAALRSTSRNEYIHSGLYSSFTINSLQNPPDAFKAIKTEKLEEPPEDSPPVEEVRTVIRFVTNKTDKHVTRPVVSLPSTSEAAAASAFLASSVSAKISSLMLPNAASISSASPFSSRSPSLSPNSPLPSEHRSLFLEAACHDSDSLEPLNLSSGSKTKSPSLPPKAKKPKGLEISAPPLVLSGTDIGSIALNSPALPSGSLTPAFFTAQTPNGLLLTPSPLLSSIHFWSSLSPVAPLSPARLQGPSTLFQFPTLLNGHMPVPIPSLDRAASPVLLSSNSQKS
# Summary of the method: as §1
# [9] = molecular target: T7, FEV (Homo sapiens, UniProt Q99581 1-238)
# T7 sequence: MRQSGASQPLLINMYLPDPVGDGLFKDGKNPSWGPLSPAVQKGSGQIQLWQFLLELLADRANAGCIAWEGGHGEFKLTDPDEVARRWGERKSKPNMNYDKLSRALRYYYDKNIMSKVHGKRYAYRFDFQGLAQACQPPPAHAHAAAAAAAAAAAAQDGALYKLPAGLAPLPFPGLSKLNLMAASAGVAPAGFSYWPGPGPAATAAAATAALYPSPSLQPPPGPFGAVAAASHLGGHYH
# Summary of the method: as §1
# [10] = molecular target: ETV5 (Homo sapiens, UniProt P41161 1-510)
# Summary of the method: as §1
# [11] = molecular target: T8, SPIC (Homo sapiens, UniProt Q8N5J4 1-248)
# T8 sequence: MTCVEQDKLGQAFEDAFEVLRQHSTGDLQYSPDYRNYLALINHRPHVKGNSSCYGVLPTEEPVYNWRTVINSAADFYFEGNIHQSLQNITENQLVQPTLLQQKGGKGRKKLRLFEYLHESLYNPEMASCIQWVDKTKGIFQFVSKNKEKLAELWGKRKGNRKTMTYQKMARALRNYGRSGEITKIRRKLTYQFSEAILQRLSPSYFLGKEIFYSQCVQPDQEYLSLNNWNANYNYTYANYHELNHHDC
# Summary of the method: as §1
# [12] = molecular target: ELF4 (Homo sapiens, UniProt Q99607 1-663)
# Summary of the method: as §1
# [13] = molecular target: ETV1 (Homo sapiens, UniProt P50549 1-477)
# Summary of the method: as §1
# [14] = molecular target: T9, ERF (Homo sapiens, UniProt P50548 1-548)
# T9 sequence: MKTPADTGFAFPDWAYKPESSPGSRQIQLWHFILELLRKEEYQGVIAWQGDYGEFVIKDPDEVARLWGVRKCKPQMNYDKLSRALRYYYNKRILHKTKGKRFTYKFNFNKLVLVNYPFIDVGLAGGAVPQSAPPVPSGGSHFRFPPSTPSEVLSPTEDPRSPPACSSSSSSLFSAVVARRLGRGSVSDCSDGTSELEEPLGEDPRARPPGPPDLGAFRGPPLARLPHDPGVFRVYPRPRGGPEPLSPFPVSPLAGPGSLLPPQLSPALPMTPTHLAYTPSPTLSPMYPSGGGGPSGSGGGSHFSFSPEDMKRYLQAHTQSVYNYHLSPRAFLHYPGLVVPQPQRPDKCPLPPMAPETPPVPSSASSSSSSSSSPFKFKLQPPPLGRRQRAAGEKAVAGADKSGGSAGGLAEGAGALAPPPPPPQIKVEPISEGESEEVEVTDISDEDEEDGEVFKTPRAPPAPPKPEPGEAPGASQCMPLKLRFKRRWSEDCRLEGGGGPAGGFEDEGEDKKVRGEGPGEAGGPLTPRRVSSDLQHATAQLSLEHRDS
# Summary of the method: as §1
# [15] = molecular target: T10, ETV3L (Homo sapiens, UniProt Q6ZN32 1-361)
# T10 sequence: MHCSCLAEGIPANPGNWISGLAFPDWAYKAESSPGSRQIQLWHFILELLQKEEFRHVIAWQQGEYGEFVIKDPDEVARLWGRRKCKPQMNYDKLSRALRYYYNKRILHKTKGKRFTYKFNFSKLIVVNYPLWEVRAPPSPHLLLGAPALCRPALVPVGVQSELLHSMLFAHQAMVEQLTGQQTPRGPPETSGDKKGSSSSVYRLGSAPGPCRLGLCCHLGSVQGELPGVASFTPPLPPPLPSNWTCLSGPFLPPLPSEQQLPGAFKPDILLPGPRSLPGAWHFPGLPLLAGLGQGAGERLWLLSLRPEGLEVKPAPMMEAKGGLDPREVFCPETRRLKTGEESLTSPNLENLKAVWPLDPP
# Summary of the method: as §1
# [16] = molecular target: T11, ETS2 (Homo sapiens, UniProt P15036 1-469)
# T11 sequence: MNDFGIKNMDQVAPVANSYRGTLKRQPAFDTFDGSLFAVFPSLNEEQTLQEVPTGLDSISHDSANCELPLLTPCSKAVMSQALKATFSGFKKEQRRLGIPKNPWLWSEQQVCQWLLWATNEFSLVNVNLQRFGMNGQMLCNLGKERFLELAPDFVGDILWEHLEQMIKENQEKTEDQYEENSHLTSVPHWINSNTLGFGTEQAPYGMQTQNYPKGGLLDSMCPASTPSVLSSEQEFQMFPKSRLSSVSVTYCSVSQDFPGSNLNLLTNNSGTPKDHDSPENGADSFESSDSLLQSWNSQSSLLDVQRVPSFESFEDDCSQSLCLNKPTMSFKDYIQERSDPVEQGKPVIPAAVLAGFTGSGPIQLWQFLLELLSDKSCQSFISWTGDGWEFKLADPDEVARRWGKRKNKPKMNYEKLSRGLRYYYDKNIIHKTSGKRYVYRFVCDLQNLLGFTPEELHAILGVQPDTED
# Summary of the method: as §1
# [17] = molecular target: T12, SPDEF (Homo sapiens, UniProt O95238 1-335)
# T12 sequence: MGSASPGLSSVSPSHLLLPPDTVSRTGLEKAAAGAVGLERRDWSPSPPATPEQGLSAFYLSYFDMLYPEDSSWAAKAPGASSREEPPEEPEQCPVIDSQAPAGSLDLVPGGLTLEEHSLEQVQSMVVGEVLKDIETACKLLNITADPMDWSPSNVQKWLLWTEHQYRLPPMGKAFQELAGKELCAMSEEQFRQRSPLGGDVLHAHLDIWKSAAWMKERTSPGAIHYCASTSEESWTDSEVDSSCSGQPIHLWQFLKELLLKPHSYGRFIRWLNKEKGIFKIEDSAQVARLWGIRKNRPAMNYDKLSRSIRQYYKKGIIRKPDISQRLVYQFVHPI
# Summary of the method: as §1
# [18] = molecular target: T13, ETV3 (Homo sapiens, UniProt P41162-2 1-143)
# T13 sequence: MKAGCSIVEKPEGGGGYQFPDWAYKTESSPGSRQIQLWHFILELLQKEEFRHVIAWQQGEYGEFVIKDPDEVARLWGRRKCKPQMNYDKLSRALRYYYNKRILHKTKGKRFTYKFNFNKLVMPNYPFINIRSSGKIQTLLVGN
# Summary of the method: as §1
# Chain of ETV1 (P50549 whole entry): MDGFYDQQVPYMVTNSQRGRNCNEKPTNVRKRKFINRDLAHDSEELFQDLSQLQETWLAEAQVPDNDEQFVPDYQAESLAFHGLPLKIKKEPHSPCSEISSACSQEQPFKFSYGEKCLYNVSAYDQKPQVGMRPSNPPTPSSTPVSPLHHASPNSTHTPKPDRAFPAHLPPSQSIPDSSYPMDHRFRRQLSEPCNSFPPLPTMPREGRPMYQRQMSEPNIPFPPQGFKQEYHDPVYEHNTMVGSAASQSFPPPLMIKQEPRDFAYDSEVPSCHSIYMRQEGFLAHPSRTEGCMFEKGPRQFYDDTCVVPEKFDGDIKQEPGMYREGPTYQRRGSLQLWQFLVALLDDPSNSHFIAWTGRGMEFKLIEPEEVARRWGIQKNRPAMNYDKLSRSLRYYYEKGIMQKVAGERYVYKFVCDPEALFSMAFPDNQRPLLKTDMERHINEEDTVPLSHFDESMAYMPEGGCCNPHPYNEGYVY
# Chain of ELF4 (Q99607 whole entry): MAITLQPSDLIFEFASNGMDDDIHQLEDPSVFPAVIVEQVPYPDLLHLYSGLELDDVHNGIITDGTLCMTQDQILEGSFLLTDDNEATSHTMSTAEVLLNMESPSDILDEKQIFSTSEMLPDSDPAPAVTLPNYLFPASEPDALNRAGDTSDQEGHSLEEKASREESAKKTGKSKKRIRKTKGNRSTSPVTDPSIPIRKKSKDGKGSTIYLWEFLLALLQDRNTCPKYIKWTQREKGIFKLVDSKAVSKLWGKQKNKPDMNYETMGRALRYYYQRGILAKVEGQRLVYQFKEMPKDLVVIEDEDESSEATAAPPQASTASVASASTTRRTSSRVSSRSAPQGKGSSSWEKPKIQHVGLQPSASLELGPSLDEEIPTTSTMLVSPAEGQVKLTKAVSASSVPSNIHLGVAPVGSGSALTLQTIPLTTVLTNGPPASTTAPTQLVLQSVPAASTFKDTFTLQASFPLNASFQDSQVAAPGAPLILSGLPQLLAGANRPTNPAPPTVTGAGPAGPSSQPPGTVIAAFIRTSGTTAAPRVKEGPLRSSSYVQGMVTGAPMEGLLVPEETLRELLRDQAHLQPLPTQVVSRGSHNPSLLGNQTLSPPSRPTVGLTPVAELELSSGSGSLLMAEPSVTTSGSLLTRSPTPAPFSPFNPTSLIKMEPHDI
# Chain of ETV5 (P41161 whole entry): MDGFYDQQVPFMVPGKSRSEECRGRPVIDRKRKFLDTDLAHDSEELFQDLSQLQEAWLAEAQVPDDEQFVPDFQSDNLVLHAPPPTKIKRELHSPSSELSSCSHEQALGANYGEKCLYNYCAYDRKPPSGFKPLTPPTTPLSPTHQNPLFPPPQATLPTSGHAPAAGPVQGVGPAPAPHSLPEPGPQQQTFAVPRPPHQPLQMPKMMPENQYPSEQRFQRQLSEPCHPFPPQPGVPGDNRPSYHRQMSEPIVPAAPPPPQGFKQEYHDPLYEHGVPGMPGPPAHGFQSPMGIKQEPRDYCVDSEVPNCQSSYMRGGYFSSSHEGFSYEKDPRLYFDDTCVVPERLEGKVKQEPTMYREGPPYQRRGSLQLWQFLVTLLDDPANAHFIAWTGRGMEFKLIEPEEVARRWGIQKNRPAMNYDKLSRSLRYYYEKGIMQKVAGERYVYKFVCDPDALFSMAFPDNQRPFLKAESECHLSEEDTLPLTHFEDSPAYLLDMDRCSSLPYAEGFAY
# Chain of SPIB (Q01892 whole entry): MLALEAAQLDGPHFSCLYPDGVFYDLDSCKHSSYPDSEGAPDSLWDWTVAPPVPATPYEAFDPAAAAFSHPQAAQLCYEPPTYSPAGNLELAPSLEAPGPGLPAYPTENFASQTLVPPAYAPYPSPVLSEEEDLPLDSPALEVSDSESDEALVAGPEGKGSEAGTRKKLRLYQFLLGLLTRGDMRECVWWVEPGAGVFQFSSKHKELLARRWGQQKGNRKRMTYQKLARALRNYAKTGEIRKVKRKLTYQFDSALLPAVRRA
# Chain of ELF1 (P32519 whole entry): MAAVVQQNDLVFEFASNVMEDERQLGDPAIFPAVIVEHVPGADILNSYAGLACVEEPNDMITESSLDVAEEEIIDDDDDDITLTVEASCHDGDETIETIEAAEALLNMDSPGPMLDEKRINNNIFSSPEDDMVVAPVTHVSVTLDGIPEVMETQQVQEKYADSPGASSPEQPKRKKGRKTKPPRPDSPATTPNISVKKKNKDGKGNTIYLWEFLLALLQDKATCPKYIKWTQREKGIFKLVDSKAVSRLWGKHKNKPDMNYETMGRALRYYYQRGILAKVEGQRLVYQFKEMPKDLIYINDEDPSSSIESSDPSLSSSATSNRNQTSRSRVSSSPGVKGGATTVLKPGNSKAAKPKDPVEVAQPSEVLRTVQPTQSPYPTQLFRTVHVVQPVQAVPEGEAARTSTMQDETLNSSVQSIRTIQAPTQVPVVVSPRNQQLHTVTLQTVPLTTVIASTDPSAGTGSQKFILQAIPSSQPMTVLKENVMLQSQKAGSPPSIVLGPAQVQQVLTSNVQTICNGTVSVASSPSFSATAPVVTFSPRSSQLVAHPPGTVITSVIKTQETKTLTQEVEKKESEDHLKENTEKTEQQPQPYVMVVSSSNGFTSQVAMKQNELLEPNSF
sequence,measurement,setting,value
TCAACA,binding signal,[1],"1.06 fold enrichment (6-mer frequency, TF over GST control)"
same,binding signal,[2],"1.13 fold enrichment (6-mer frequency, TF over GST control)"
same,binding signal,[3],"1.11 fold enrichment (6-mer frequency, TF over GST control)"
same,binding signal,[4],"1.04 fold enrichment (6-mer frequency, TF over GST control)"
same,binding signal,[5],"1.03 fold enrichment (6-mer frequency, TF over GST control)"
same,binding signal,[6],"1.05 fold enrichment (6-mer frequency, TF over GST control)"
same,binding signal,[7],"1.01 fold enrichment (6-mer frequency, TF over GST control)"
same,binding signal,[8],"1.06 fold enrichment (6-mer frequency, TF over GST control)"
same,binding signal,[9],"1.05 fold enrichment (6-mer frequency, TF over GST control)"
same,binding signal,[10],"1.04 fold enrichment (6-mer frequency, TF over GST control)"
same,binding signal,[11],"1.05 fold enrichment (6-mer frequency, TF over GST control)"
same,binding signal,[12],"1.07 fold enrichment (6-mer frequency, TF over GST control)"
same,binding signal,[13],"1.06 fold enrichment (6-mer frequency, TF over GST control)"
same,binding signal,[14],"1.03 fold enrichment (6-mer frequency, TF over GST control)"
same,binding signal,[15],"1.09 fold enrichment (6-mer frequency, TF over GST control)"
same,binding signal,[16],"1.07 fold enrichment (6-mer frequency, TF over GST control)"
same,binding signal,[17],"1.07 fold enrichment (6-mer frequency, TF over GST control)"
same,binding signal,[18],"1.08 fold enrichment (6-mer frequency, TF over GST control)"
